# According to PubChem BioAssay (NCI):
# About 79,000 compounds went through this panel and 15% of them were active in at least one assay; those are over-represented in the sample as a whole. Unmarked numbers belong to inactive results. Active and inactive are the calls of the source. Rule as the data show it: active = growth inhibition above about 70%; inactive = the rest.
# Key:
# [1] = NCI Yeast Anticancer Drug Screen. Data for the rad50 strain (AID 155);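 also: 0% = growth of vehicle-only cultures of the same strain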; details: S. cerevisiae rad50 strain growth inhibition, hits give high values
# Method in brief: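 A DNA repair-deficient yeast mutant serves as the test organism; compound-induced growth inhibition is calculated against vehicle-treated cells.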
# [2] = NCI Yeast Anticancer Drug Screen. Data for the mec2-1 strain (AID 157); details: S. cerevisiae mec2-1 strain, hits give high values
# Method in brief: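 Vehicle-treated cultures served as reference for growth inhibition of compound-exposed mec2-1 yeast.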
# [3] = NCI Yeast Anticancer Drug Screen. Data for the sgs1 mgt1 strain (AID 161);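 also: 0% = growth of cultures given vehicle only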; details: S. cerevisiae sgs1 mgt1 strain, hits give high values
# Method in brief: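 Test agents were incubated with a DNA-repair-mutant yeast strain. Growth was then read and compared against vehicle-treated controls.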
# [4] = NCI Yeast Anticancer Drug Screen. Data for the cln2 rad14 strain (AID 165);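 also: 0% = growth equal to vehicle treated cultures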; details: S. cerevisiae cln2 rad14 strain, hits give high values
# Method in brief: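 Each compound was tested on cln2 rad14 yeast. Inhibition of growth was calculated against vehicle-exposed controls.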
# [5] = NCI Yeast Anticancer Drug Screen. Data for the bub3 strain (AID 167); details: S. cerevisiae bub3 mutant strain, hits give high values
# Method in brief: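 Inhibition values come from growth of compound-treated mutant yeast normalised to vehicle-treated controls.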
# [6] = NCI Yeast Anticancer Drug Screen. Data for the mlh1 rad18 strain (AID 175); details: S. cerevisiae mlh1 rad18 strain growth inhibition, hits give high values
# Method in brief: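 Vehicle-treated cultures served as the reference for growth inhibition in a yeast strain carrying DNA damage repair alterations exposed to each compound.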
# [7] = at 5.0 µM (retest, dose inferred, filed as 0.5)
# [8] = at 50.0 µM (retest, dose inferred, filed as 5.0)
Compound,"growth inhibition [1, 7]","growth inhibition [1, 8]",growth inhibition ([1]; at 50.0 µM),"growth inhibition [2, 7]","growth inhibition [2, 8]",growth inhibition ([2]; at 50.0 µM),"growth inhibition [3, 7]","growth inhibition [3, 8]",growth inhibition ([3]; at 50.0 µM),"growth inhibition [4, 7]","growth inhibition [4, 8]",growth inhibition ([4]; at 50.0 µM),"growth inhibition [5, 7]","growth inhibition [5, 8]",growth inhibition ([5]; at 50.0 µM),"growth inhibition [6, 7]","growth inhibition [6, 8]",growth inhibition ([6]; at 50.0 µM)
Cc1c2ccccc2c(=O)n2c(-c3ccccn3)cccc12,-47%,-14%,46.8%,-20%,-16%,-1.2%,7%,-3%,77.8% (active),8%,26%,33.1%,-26%,-17%,30.8%,-43%,31%,-6.4%
COc1ccc(C)c2nc3ccccc3nc12,-119%,86% (active),97% (active),-42%,24%,74.5% (active),-64%,51%,38.7%,-49%,37%,56.2%,-58%,31%,91.9% (active),-110%,67%,87.7% (active)
CCC(C)(C)c1ccc(OC(=O)C(C)OC(C)=O)cc1 (centres undefined),12%,33%,82% (active),-5%,48%,84.9% (active),0%,68%,88% (active),1%,21%,49.9%,-5%,53%,87.2% (active),-10%,46%,86.7% (active)
c1cc[c]([Sn]([S]c2cccc3cccnc23)([c]2ccccc2)[c]2ccccc2)cc1,100% (active),98% (active),96.3% (active),100% (active),100% (active),98.7% (active),100% (active),99% (active),96.9% (active),99% (active),99% (active),94.2% (active),99% (active),99% (active),99% (active),100% (active),99% (active),98.1% (active)
O=C(/C=C(/Nc1ccccc1)C(=O)c1ccccc1)c1ccccc1,3%,77% (active),30.6%,9%,96% (active),37.2%,8%,90% (active),68.8%,0%,39%,-5.1%,13%,33%,74% (active),6%,91% (active),37.7%
O=[N+]([O-])c1ccccc1C1CN=NN1c1ccccc1 (centres undefined),-9%,47%,-0.9%,-2%,25%,17.9%,-1%,33%,38.2%,-14%,32%,-11.3%,-3%,61%,85.5% (active),0%,37%,24.9%
O=C(O)CCCCCCCCCC[S+](CCO)CCO,-2%,31%,43.2%,3%,29%,26.4%,2%,50%,62.1%,20%,12%,67.5%,3%,12%,37.4%,1%,44%,34.5%
CC(C)OCc1cccc2ccnc(COC(C)C)c12,-20%,53%,20.8%,8%,14%,25.6%,-10%,35%,24.9%,-15%,87% (active),20.6%,-11%,91% (active),20.2%,28%,50%,25.1%
Clc1ccc2c(Cl)c3c(nc2c1)CCCC3,-1%,98% (active),99% (active),2%,99% (active),99.5% (active),2%,99% (active),48.1%,0%,99% (active),99.3% (active),3%,98% (active),99.5% (active),-5%,94% (active),99.2% (active)
CC(O)C(O)C(O)C(O)C(O)C(=O)O (centres undefined),-2%,-6%,18.4%,-2%,-1%,10.9%,-1%,-2%,-9.1%,4%,-3%,1.95%,0%,4%,45.7%,-1%,-7%,-10.9%
Oc1c2c(c(O)c3ncccc13)C1C=CC2CC1 (centres undefined),-5%,99% (active),97.7% (active),0%,99% (active),97.1% (active),-5%,98% (active),99.3% (active),-25%,98% (active),84.8% (active),2%,99% (active),97.7% (active),-4%,99% (active),98.3% (active)
CN(C)CC(O)c1cc(-c2ccc(Cl)c(Cl)c2)nc2c(Cl)cc(Cl)cc12 (centres undefined),3%,98% (active),97.8% (active),-3%,99% (active),98.5% (active),-9%,99% (active),98.5% (active),-4%,97% (active),98.2% (active),0%,75% (active),98.3% (active),1%,98% (active),98% (active)
CC1CCCN(CC(O)CN2CCCc3ccccc32)C1 (centres undefined),0%,32%,97.9% (active),8%,17%,94.5% (active),2%,25%,97.6% (active),26%,33%,94.4% (active),-7%,29%,96% (active),6%,40%,97.5% (active)
COc1cccc(/C=C2/Sc3scc(-c4ccccc4)[n+]3C2=O)c1O,14%,20%,80.4% (active),-9%,21%,55.6%,-5%,23%,82.3% (active),-12%,18%,61.8%,-17%,64%,93.1% (active),12%,66%,94.1% (active)
CCCCCCCCNC(=O)C(Cl)Cl,3%,17%,-6.1%,-27%,11%,2.6%,0%,10%,40%,12%,-11%,-10.6%,37%,84% (active),70.4% (active),4%,17%,-3.2%
OCC(CCc1c[nH]c2ccccc12)c1c[nH]c2ccccc12 (centres undefined),27%,99% (active),99.4% (active),5%,99% (active),99.3% (active),20%,100% (active),62%,5%,99% (active),99.5% (active),21%,100% (active),99.3% (active),11%,98% (active),99.3% (active)
c1ccc([P+](CCCCCC[P+](c2ccccc2)(c2ccccc2)c2ccccc2)(c2ccccc2)c2ccccc2)cc1,61%,85% (active),81.7% (active),46%,94% (active),84.8% (active),38%,97% (active),83.3% (active),36%,68%,78.2% (active),43%,77% (active),86.6% (active),52%,94% (active),81.7% (active)
O=C(CC(O)(CC(=O)OCc1ccccc1)C(=O)OCc1ccccc1)OCc1ccccc1,-3%,-23%,99.2% (active),-2%,-27%,99.5% (active),-4%,-22%,99.1% (active),11%,-10%,98.2% (active),-1%,-34%,99.4% (active),3%,-9%,99% (active)
